“And” between values parts separate entries of the source, which are not always exact repeats. Identical values can stand only once. Records with an inconclusive call do not appear. The source made the active and inactive calls. Unless noted, calls come from the whole dose curve; as a rule, active = well fitted curve in the direction sought with a large enough effect in the repeat runs; inconclusive = weak or mixed curves; inactive = no such curve, though single readings can be large; an effect the other way counts as inactive or inconclusive.
Key:
[1] = biological target: Estrogen receptor (Homo sapiens) (UniProt P03372); test: qHTS assay to identify small molecule antagonists of the estrogen receptor alpha (ER-alpha) signaling pathway using the BG1 cell line in the presence of 0.1 nM 17-beta-estradiol (AID 1259244); note: nearly all actives have a fitted effect of over 50% in size
Estrogen receptor (Homo sapiens), sequence (P03372 whole entry, looked up): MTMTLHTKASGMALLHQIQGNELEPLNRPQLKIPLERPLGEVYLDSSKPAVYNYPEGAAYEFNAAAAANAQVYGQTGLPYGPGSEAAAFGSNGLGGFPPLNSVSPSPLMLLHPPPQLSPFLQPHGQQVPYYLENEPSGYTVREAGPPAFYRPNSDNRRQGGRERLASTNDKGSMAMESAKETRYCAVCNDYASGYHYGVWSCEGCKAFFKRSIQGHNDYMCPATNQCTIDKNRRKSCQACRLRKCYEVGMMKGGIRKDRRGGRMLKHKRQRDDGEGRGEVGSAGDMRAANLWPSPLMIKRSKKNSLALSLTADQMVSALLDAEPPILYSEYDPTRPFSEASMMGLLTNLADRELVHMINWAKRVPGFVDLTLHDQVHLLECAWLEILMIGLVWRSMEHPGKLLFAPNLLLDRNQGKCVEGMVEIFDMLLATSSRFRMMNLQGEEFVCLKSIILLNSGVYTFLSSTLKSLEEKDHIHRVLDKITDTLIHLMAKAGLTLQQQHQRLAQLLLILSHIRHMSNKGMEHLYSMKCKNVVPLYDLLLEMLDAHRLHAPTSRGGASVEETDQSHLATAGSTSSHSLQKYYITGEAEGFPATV
Outline: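 Seeding of stripped-serum-adapted VM7Luc4E2 cells, 24 h attachment, compound transfer, then 0.1 nM final 17beta-estradiol; after 22 h incubation, ONE-Glo reagent and luminescence reading.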

[2] = qHTS assay to identify small molecule HDAC inhibitors (AID 1259364); note: potency is the fitted concentration of half-maximal effect;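 note: wild-type HCT-116 cells with endogenous class I/II HDAC activity; nearly all actives have a fitted effect of over 45% in size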
Outline: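 After a 2 hr compound incubation (37C, 5% CO2), HCT-116 cells seeded at 1,500/well the day before received HDAC-Glo reagent; signal read as luminescence after 30 min at room temperature.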

[3] = qHTS assay to identify small molecule HDAC inhibitors - cell viability counter screen (AID 1259365); note: series mostly up to about 92 µM; nearly all actives have a fitted effect of over 50% in size
Outline: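 HCT-116 (wild type), 1,500 cells/well, overnight 37C/5% CO2; compound in DMSO 2hr; CellTiter-Glo 30min RT; luminescence read.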

[4] = qHTS assay to identify small molecule agonists of the sonic hedgehog signaling (Shh) pathway - cell viability counter screen (AID 1259366); note: nearly all actives have a fitted effect of over 50% in size; note: potency is the fitted concentration of half-maximal effect
Outline: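 CellTiter-Fluor fluorescence read-out, 1 hr at 37C, added after 23hr compound exposure. Cells: 3T3 Gli1-Luc, an NIH/3T3 clone with stably integrated Gli1-Luc reporter, plated 4hr before compound.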

[5] = qHTS assay to identify small molecule agonists of the sonic hedgehog signaling (Shh) pathway (AID 1259368; calls by dose curve;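 note: NIH/3T3-derived 3T3Gli1-Luc cells carrying a stable Gli1-driven firefly luciferase reporter; series mostly up to about 92 µM; nearly all actives have a fitted effect of over 15% in size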)
Outline: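 Stable NIH/3T3 Gli1-Luc reporter clone; 24 hr cpd exposure after a 4 hr settling period; luminescence endpoint.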

[6] = qHTS assay to identify small molecule antagonists of the sonic hedgehog signaling (Shh) pathway (AID 1259369; calls by dose curve; note: nearly all actives have a fitted effect of over 45% in size; note: potency is the fitted concentration of half-maximal effect)
Outline: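 Gli1 transcriptional reporter (firefly Luc) in NIH/3T3 background, conditioned-medium activated. 24hr exposure, luminescence endpoint.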

[7] = qHTS assay to identify small molecule agonists of the androgen receptor (AR) signaling pathway in the presence of an antagonist - cell viability counter screen (AID 1259379); note: nearly all actives have a fitted effect of over 25% in size; note: potency is the fitted concentration of half-maximal effect
Outline: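 Counter screen for cell viability run in parallel with the AR agonist-mode luciferase assay. MDA-kb2 cells were co-treated with nilutamide (3.0uM final) and compounds, then incubated 16 hr at 37C, and CellTiter-Fluor fluorescence was measured.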

[8] = qHTS assay to identify small molecule agonists of the estrogen receptor beta (ER-beta) signaling pathway - cell viability counter screen (AID 1259380); note: nearly all actives have a fitted effect of over 30% in size; note: potency is the fitted concentration of half-maximal effect
Outline: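 In this qHTS counter screen, HEK293T cells carrying an ER-beta/UAS beta-lactamase reporter, grown in 2% charcoal-stripped FBS, received compound for 16 hr; ATP-based CellTiter-Glo luminescence was then read after 30 min at room temperature.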

[9] = qHTS assay to identify small molecule antagonists of the estrogen receptor beta (ER-beta) signaling pathway - cell viability counter screen (AID 1259382); note: nearly all actives have a fitted effect of over 55% in size; note: potency is the fitted concentration of half-maximal effect
Outline: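 HEK293T ER-beta-UAS-bla, 2% charcoal-stripped FBS; compounds + 1nM E2 16 hr 37C; CellTiter-Glo luminescence, 30 min RT.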

[10] = biological target: Estrogen receptor (Homo sapiens) (UniProt P03372); test: qHTS assay to identify small molecule agonists of the estrogen receptor alpha (ER-alpha) signaling pathway in the presence of an antagonist (AID 1259383; calls by dose curve; note: top concentration of the series differs between compounds; nearly all actives have a fitted effect of over 15% in size)
Outline: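 ER-alpha agonism measured under antagonist challenge: 10.0nM ICI-182,780 (final) plus compound, 15 concentrations, 22hr, VM7Luc4E2 ERE-luciferase cells. Read by luminescence.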

[11] = qHTS assay to identify small molecule agonists of the estrogen receptor alpha (ER-alpha) signaling pathway in the presence of an antagonist - cell viability counter screen (AID 1259386);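 note: cells exposed to compounds for 22 h at 37 °C before the viability read; nearly all actives have a fitted effect of over 30% in size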; note: potency is the fitted concentration of half-maximal effect
Outline: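 Steps: 5-day stripped-FBS culture; seed and incubate 24hr; add ICI-182,780 (10.0nM final); pin 15-point compound titration; incubate 22hr at 37C; add CellTiter-Fluor at 21hr; read fluorescence.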

[12] = biological target: Progesterone receptor (Homo sapiens) (UniProt P06401); test: qHTS assay to identify small molecule agonists of the progesterone receptor (PR) signaling pathway (AID 1346784; calls by dose curve; note: nearly all actives have a fitted effect of over 30% in size)
Progesterone receptor (Homo sapiens), sequence (P06401 whole entry, looked up): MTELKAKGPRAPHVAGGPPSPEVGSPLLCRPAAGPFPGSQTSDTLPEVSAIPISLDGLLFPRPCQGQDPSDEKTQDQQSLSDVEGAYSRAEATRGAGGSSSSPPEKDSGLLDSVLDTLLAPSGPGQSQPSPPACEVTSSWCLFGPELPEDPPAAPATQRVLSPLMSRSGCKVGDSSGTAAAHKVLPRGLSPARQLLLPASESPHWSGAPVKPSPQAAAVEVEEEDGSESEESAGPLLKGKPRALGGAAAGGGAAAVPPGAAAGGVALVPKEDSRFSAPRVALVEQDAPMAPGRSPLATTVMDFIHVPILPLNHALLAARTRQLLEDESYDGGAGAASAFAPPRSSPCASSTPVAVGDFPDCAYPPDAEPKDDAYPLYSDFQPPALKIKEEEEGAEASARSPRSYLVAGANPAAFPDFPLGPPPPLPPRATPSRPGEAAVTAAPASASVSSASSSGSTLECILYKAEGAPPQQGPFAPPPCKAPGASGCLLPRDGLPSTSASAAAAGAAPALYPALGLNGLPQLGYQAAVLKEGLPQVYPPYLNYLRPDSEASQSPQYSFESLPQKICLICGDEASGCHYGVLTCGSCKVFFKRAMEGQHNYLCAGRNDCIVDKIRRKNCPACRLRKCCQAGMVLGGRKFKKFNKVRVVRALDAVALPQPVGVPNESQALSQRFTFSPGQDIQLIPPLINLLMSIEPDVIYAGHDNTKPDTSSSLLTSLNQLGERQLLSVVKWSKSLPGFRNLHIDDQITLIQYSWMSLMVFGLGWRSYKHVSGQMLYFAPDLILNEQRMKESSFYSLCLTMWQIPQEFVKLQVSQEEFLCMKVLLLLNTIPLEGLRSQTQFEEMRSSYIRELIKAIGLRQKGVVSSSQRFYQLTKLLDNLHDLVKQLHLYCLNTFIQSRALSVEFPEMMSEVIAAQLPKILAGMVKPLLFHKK
Outline: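 HEK 293T PR-UAS-bla reporter cells, 2% charcoal-stripped FBS; 6 hr settle at 37C/5% CO2, compound (DMSO) 16 hr, LiveBLAzer B/G FRET substrate 2 hr RT, fluorescence intensity read.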

[13] = qHTS assay to identify small molecule antagonists of the sonic hedgehog signaling (Shh) pathway - cell viability counter screen (AID 1259367); note: nearly all actives have a fitted effect of over 55% in size; note: potency is the fitted concentration of half-maximal effect
Outline: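 Tox21 library chemicals were tested on a Gli1-Luc NIH/3T3 clone (2,000 cells/well) stimulated by conditioned medium; viability was quantified as fluorescence from CellTiter-Fluor reagent added at 23 hr.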

[14] = biological target: Estrogen receptor beta (Homo sapiens) (UniProt Q92731); test: qHTS assay to identify small molecule agonists of the estrogen receptor beta (ER-beta) signaling pathway (AID 1259377; active = well fitted activation curve with a large enough effect in the signal ratio in the repeat runs, not every such curve was filed as active; the % refers to the signal ratio)
Estrogen receptor beta (Homo sapiens), sequence (Q92731 whole entry, looked up): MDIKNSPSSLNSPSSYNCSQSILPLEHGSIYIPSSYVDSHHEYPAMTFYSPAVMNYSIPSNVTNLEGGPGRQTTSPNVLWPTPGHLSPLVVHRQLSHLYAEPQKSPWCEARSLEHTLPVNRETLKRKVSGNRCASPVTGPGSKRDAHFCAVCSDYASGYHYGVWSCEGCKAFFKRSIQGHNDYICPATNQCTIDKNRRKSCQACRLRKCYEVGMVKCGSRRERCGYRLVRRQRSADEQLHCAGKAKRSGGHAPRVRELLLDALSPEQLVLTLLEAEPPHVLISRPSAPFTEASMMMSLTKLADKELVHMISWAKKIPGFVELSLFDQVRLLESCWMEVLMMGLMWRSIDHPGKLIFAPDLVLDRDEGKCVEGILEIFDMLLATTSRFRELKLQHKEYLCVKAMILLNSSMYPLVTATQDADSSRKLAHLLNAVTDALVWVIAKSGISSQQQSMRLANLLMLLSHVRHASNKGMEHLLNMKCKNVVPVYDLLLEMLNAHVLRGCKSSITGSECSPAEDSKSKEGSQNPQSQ
Outline: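 Beta-lactamase reporter readout: fluorescence of LiveBLAzer B/G FRET substrate after 2 h at room temperature, following 16 h compound treatment of ER-beta-UAS-bla HEK293T cells at 37C in 2% charcoal-stripped FBS medium.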

[15] = biological target: Androgen receptor (Homo sapiens) (UniProt P10275); test: qHTS assay to identify small molecule agonists of the androgen receptor (AR) signaling pathway in the presence of an antagonist (AID 1259381; calls by dose curve; note: nearly all actives have a fitted effect of over 15% in size)
Androgen receptor (Homo sapiens), sequence (P10275 whole entry, looked up): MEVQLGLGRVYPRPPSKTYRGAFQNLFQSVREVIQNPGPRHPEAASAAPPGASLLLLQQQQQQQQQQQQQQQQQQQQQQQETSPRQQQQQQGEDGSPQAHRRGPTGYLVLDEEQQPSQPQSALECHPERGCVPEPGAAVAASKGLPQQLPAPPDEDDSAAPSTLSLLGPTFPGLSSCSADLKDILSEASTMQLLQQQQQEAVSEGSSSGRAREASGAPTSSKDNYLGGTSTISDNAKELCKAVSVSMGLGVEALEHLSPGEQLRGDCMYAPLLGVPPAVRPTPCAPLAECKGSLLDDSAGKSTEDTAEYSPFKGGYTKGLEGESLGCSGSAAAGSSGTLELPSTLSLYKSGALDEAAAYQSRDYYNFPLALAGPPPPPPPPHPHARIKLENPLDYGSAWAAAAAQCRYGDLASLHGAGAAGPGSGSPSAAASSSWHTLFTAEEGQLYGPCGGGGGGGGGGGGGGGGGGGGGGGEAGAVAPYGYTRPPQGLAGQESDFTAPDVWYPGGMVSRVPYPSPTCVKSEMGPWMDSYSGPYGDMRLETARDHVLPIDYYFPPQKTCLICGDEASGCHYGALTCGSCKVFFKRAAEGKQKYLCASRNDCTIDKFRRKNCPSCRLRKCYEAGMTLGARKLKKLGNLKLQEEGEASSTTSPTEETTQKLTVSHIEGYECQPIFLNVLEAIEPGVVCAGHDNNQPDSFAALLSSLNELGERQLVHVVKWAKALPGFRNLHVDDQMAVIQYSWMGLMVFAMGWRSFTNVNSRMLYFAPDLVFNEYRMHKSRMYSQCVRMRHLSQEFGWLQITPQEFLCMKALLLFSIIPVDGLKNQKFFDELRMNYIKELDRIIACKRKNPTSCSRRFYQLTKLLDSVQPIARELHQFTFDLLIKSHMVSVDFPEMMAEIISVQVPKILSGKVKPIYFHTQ
Outline: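 AR antagonist background: nilutamide 3.0uM final. Cell line: MDA-kb2, MMTV-driven luciferase, responsive to both AR and GR. Exposure 16hr, 37C, no CO2; ONE-Glo luminescence.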

[16] = qHTS assay to identify small molecule agonists or antagonists of the thyroid stimulating hormone receptor (TSHR) signaling pathway - wild type cell line counter screen (AID 1259384; calls by dose curve)
Outline: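 Wild-type Hek293 cells, 800/well, 18 h at 37C, then compound with Ro20-1724 for 30 min RT. cAMP by HTRF (cAMP-d2/anti-cAMP cryptate), 1 h RT, fluorescence read. 15 concentrations, triplicates.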

[17] = biological target: Thyrotropin receptor (Homo sapiens) (UniProt P16473); test: qHTS assay to identify small molecule antagonists of the thyroid stimulating hormone receptor (TSHR) signaling pathway (AID 1259385; calls by dose curve; note: nearly all actives have a fitted effect of over 20% in size; note: potency is the fitted concentration of half-maximal effect)
Thyrotropin receptor (Homo sapiens), sequence (P16473 whole entry, looked up): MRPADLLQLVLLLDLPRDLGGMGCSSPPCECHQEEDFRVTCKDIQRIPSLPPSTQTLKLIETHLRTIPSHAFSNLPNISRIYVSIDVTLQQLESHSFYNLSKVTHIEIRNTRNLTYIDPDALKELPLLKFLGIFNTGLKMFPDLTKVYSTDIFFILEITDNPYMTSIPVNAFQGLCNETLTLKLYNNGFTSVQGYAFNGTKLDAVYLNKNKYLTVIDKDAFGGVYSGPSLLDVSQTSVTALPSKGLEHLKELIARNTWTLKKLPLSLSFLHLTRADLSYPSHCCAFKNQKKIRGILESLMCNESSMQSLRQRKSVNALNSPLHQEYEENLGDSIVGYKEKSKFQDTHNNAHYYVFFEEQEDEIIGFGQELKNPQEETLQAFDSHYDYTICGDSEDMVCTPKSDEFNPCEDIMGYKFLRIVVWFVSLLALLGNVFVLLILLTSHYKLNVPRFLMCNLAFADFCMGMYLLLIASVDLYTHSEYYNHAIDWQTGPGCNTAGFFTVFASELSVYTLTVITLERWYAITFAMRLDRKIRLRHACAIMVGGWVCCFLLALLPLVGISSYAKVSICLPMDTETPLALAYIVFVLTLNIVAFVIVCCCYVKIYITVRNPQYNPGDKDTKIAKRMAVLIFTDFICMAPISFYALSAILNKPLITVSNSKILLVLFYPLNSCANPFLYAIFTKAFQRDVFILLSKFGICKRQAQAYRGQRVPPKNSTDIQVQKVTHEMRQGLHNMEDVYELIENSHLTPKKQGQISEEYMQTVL
Outline: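 TSHR-HEK293 cells (800/well) plated 18 h, then compounds with Ro20-1724 and TSH at 1.5 ng/mL final, 30 min at room temperature. cAMP quantified by HTRF (cAMP-d2/anti-cAMP-cryptate, 1 h); 15 concentrations in triplicate.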

[18] = biological target: Estrogen receptor beta (Homo sapiens) (UniProt Q92731); test: qHTS assay to identify small molecule antagonists of the estrogen receptor beta (ER-beta) signaling pathway (AID 1259378; active = well fitted inhibition curve with a large enough effect in the signal ratio in the repeat runs, not every such curve was filed as active; the % refers to the signal ratio; note: potency is the fitted concentration of half-maximal effect)
Outline: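 ER-beta-UAS-bla HEK293T cells in 2% charcoal-stripped FBS medium treated with compound plus 1nM final 17-beta-estradiol for 16 hr at 37C. Beta-lactamase reporter read by FRET substrate fluorescence after 2 hours at room temperature.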

[19] = qHTS assay to identify small molecule phospholipidosis (PLD) inducers (AID 1259344; active = well fitted curve in the direction sought with a large enough effect; an effect the other way counts as inactive or inconclusive)
Outline: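 Image-based: LipidTOX Red pit count/intensity per well and per cell; HepG2, 24 h compound at 37 C, PFA fixation, Hoechst counterstain.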

Measured: Potency

CCC[N+](CCC)(CCC)CCC
not listed: [13] | [14] | [15] | [16] | [17] | [18] | [19]
inactive: all other assays above

CC(C)(C)N(NC(=O)c1ccc(Cl)cc1)C(=O)c1ccccc1
active: [13] 3.83 µM | [11] 4.83 µM
not listed: [4] | [8] | [16] | [17] | [18] | [19]
inactive: all other assays above

O=C(Cc1ccccc1)c1ccccc1
active: [2] 27.3 µM
not listed: [8] | [9] | [13] | [14] | [15] | [18] | [19]
inactive: all other assays above

O=C1NC(=O)C(=O)C(=O)N1
not listed: [6] | [9] | [14] | [15] | [18] | [19]
inactive: all other assays above

O=C=NC1CCCCC1
not listed: [3] | [8] | [9] | [15] | [19]
inactive: all other assays above

CCC1(CCC(C)C)C(=O)NC(=O)NC1=O
not listed: [1] | [10] | [16] | [17]
inactive: all other assays above

FC(F)OC(F)(F)C(F)Cl (stereo not given)
not listed: [1] | [10] | [13]
inactive: all other assays above

CCOC(=O)C1OC1(C)c1ccccc1 (stereo not given)
not listed: [1] | [9] | [10] | [15] | [19]
inactive: all other assays above

CCCC[P+](CC)(CCCC)CCCC (tested in a mixture with another compound)
not listed: [1] | [4] | [7] | [10] | [14] | [15] | [18] | [19]
inactive: all other assays above

C[CH2][Hg][S]c1ccccc1C(=O)O
active: [2] 19.3 µM and 23.7 µM | [4] 1.72 µM and 1.19 µM | [6] 0.686 µM | [18] 3.35 µM | [7] 10.9 µM and 13.3 µM | [8] 2.17 µM and 5.31 µM | [9] 2.43 µM and 5.31 µM | [17] 13.7 µM and 29.8 µM | [11] 13.7 µM and 21.1 µM
inactive: [19] | [5] | [14] | [15]

CC[N+]1(C)CCCC(OC(=O)C(O)(c2ccccc2)c2ccccc2)C1 (stereo not given)
not listed: [1] | [3] | [8] | [10] | [14] | [15] | [18]
inactive: all other assays above

COC1=CC(=O)O[C@@H](/C=C/c2ccc3c(c2)OCO3)C1
active: [2] 23.3 µM
inactive: [3] | [5] | [7] | [16] | [17] | [11] | [12]

CN(C1CCCCC1)C1CCCCC1
not listed: [4] | [12] | [19]
inactive: all other assays above

Nc1cccc2ccccc12
not listed: [1] | [3] | [6] | [12] | [14] | [15] | [18] | [19]
inactive: all other assays above

Nc1ccccc1C(=O)OCC(O)CO (stereo not given)
not listed: [14] | [18] | [19]
inactive: all other assays above

CCC1CCC(=O)O1 (stereo not given)
not listed: [1] | [4] | [10] | [14] | [15] | [19]
inactive: all other assays above

O=C(N/N=C/c1ccc([N+](=O)[O-])o1)c1cc([N+](=O)[O-])cc([N+](=O)[O-])c1O
active: [4] 10.6 µM | [13] 10.6 µM | [6] 10.6 µM | [7] 11.9 µM | [11] 21.1 µM
not listed: [1] | [10] | [15]
inactive: all other assays above

Cc1nnc(-c2ccccc2)c(=O)n1N
not listed: [3] | [15] | [19]
inactive: all other assays above

CNC(=O)Oc1cccc(N=CN(C)C)c1
not listed: [4] | [7] | [14] | [15] | [19]
inactive: all other assays above

— PubChem BioAssay (Tox21)
